About 83,000 compounds went through this panel and 20% of them were active in at least one assay; those are over-represented in the sample as a whole.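 Results are percent growth after 48 hours of single-concentration exposure. 100 means growth as in untreated cells, lower positive values show inhibition; negative values down to -100 show cell death.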 Values without a mark were called inactive. How the source made its calls: active means growth percent below 10; inactive means the rest.

This experiment relates to MDA-MB-468 breast. Kind of experiment: NCI-60 one-dose screen, 48 h (100 = growth as untreated, 0 = no growth, -100 = all killed). Particulars: 10 µM unless noted.
In the case of `O=C1CNC(c2ccccc2)c2cc(Cl)ccc2N1` (stereo not given), the growth is 104%.
In the case of `CC(Cc1ccc2c(c1)OCO2)NN` (stereo not given) it was 105%; in that of `CCOC(=O)[C@@H](C)C[C@H](Cc1ccccc1)NC(=O)c1csc([C@@H](C[C@H](C(C)C)N(C)C(=O)[C@@H](NC(=O)[C@H]2C[C@H](O)CCN2C)C(C)C)OC(C)=O)n1`, 21.8%.
For `CC(C)COC(C[N+](=O)[O-])C(Cl)(Cl)Cl` (stereo not given) the value was 112%; for `CC(=O)C1C(=O)N(C)C(=O)N(C)C1=O`, 104%.

The values above are taken from PubChem BioAssay (NCI).
